According to PubChem BioAssay (Tox21):
Results filed as inconclusive are left out. A call without a number means that no potency is given here. Unmarked numbers belong to inactive results. Activity calls are given as the source filed them. Unless noted, calls follow the shape of the dose curve; as a rule, active = well fitted curve in the direction sought with a large enough effect in the repeat runs; inconclusive = weak or mixed curves; inactive = no such curve, though single readings can be large; an effect the other way counts as inactive or inconclusive.

What was measured:
[1] = qHTS assay to identify small molecule antagonists of the thyroid receptor (TR) signaling pathway - cell viability counter screen (AID 743064); also: nearly all actives have a fitted effect of over 50% in size; also: potency is read from the fitted curve at half-maximal effect
How it was run: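 Fluorescence from CellTiter-Fluor, added after 23.5 h exposure at 37 °C, reported viability of GH3.TRE-Luc cells co-treated with compound and 1 nM T3. Measured in the same wells as the luciferase TR readout.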

[2] = qHTS assay to identify small molecule antagonists of the thyroid receptor (TR) signaling pathway (AID 743065); also: nearly all actives have a fitted effect of over 55% in size; also: potency is read from the fitted curve at half-maximal effect
How it was run: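 GH3.TRE-Luc rat pituitary cells (two TREs driving luciferase) were dosed with compound, then stimulated with 1 nM T3 (final) for 23.5 h at 37 C. ONE-Glo luminescence was the read-out, with CellTiter-Fluor fluorescence as the cytotoxicity counter-screen.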

[3] = test system: thyroid hormone receptor (rat, GH3 cells); assay: qHTS assay to identify small molecule agonists of the thyroid receptor (TR) signaling pathway (AID 743066; calls by dose curve)
[4] = qHTS assay to identify small molecule antagonists of the estrogen receptor alpha (ER-alpha) signaling pathway - cell viability counter screen (AID 743074; calls by dose curve;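 also: HEK293 cells carrying ER-alpha-UAS-bla reporter stimulated with 17beta-estradiol; nearly all actives have a fitted effect of over 45% in size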)
[5] = qHTS assay to identify small molecule antagonists of the estrogen receptor alpha (ER-alpha) signaling pathway using the BG1 cell line - cell viability counter screen (AID 743081);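 also: compound given together with 17beta-estradiol as the ER stimulus; series mostly up to about 70 µM; nearly all actives have a fitted effect of over 45% in size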
[6] = molecular target: Estrogen receptor (Homo sapiens) (UniProt P03372); assay: qHTS assay to identify small molecule antagonists of the estrogen receptor alpha (ER-alpha) signaling pathway (AID 743069; active = well fitted curve in the direction sought with a large enough effect in the signal ratio in the repeat runs, not every such curve was filed as active; the % refers to the signal ratio)
How it was run: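 Reporter cells (ER-alpha-bla, HEK293 background) are conditioned overnight in stripped-serum medium (2% charcoal-stripped FBS). Compound and 17beta-estradiol exposure runs 18 hr at 37C, 5% CO2.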

[7] = molecular target: Estrogen receptor (Homo sapiens) (UniProt P03372); assay: qHTS assay to identify small molecule agonists of the estrogen receptor alpha (ER-alpha) signaling pathway (AID 743075; calls by dose curve;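 also: HEK293 GripTite cells with ER-alpha and UAS-driven beta-lactamase reporter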)
[8] = molecular target: Aromatase (Homo sapiens) (UniProt P11511); assay: qHTS assay to identify aromatase inhibitors (AID 743083); also: nearly all actives have a fitted effect of over 55% in size; also: potency is read from the fitted curve at half-maximal effect
[9] = molecular target: Estrogen receptor (Homo sapiens) (UniProt P03372); assay: qHTS assay to identify small molecule agonists of the estrogen receptor alpha (ER-alpha) signaling pathway using the BG1 cell line (AID 743079); also: nearly all actives have a fitted effect of over 20% in size; also: potency is read from the fitted curve at half-maximal effect
[10] = qHTS assay to identify small molecule antagonists of the estrogen receptor alpha (ER-alpha) signaling pathway using the BG1 cell line (AID 743080; calls by dose curve;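 also: BG1 cells stimulated with 17beta-estradiol alongside compound; nearly all actives have a fitted effect of over 25% in size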; also: potency is read from the fitted curve at half-maximal effect)
How it was run: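 Readout is ONE-Glo luminescence, taken 30 min at room temperature after reagent addition, preceded by a CellTiter-Fluor viability read; BG1-Luc-4E2 cells had received compound and 17beta-estradiol for 21.5 h at 37 C.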

Chain of Aromatase (Homo sapiens) (P11511 whole entry, looked up): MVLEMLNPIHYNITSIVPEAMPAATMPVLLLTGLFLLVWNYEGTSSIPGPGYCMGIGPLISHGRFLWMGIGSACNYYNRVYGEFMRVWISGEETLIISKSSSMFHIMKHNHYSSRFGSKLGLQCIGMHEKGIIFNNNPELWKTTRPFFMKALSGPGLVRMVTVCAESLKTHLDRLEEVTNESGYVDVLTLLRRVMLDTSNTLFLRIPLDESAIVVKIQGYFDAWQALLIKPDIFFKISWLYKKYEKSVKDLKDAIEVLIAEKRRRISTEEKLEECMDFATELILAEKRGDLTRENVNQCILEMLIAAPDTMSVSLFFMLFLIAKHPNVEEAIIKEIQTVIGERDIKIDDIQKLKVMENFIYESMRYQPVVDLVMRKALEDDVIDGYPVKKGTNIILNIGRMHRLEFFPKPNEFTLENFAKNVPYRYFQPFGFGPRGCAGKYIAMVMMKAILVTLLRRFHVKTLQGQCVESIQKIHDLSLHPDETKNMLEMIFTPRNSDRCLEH
Chain of Estrogen receptor (Homo sapiens) (P03372 whole entry, looked up): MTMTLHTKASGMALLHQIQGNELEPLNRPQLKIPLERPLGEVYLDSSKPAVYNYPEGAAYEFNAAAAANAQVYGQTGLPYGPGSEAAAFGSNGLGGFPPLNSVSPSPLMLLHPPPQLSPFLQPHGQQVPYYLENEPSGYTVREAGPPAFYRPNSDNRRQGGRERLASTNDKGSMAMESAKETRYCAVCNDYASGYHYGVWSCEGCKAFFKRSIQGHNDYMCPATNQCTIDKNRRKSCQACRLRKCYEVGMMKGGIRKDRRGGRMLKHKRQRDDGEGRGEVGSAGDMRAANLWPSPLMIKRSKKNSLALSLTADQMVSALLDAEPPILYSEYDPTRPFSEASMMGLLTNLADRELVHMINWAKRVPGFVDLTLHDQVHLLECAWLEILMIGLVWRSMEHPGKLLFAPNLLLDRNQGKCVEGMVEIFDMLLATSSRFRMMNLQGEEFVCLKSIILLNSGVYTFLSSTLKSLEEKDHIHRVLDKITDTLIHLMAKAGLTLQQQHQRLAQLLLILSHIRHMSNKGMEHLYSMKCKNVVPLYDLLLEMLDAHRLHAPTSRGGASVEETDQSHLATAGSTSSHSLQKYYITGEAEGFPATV

SMILES | Potency [1] | Potency [2] | outcome [3] | outcome [4] | Potency [5] | Potency [6] | Potency [7] | Potency [8] | Potency [9] | Potency [10]
CCc1c(C)[nH]c2c1C(=O)C(CN1CCOCC1)CC2 (stereo not given) | inactive | inactive | inactive | inactive | inactive |  |  |  |  | 
CCOc1ccc(NC(C)=O)cc1N | inactive | inactive | inactive | inactive | inactive | inactive | inactive | inactive |  | 
Nc1cccc2c(=O)[nH][nH]c(=O)c12 | inactive | inactive | inactive | inactive | inactive |  | inactive | inactive | inactive | inactive
CCOc1ccccc1O | inactive | inactive | inactive | inactive | inactive |  |  | inactive |  | 
CCCCCCCCOCCCN | 13.7 µM (active) | 21.7 µM (active) | inactive | inactive | inactive |  | inactive | inactive |  | inactive
CC1(C)[C@@H]2CC[C@]3(C2)[C@@H]1C(=O)CCC3(C)C | inactive | inactive | inactive |  | inactive | inactive | inactive |  | inactive | inactive
Nc1ccc(-c2ccc(F)cc2)cc1 | inactive | inactive | inactive | inactive | inactive |  | inactive | inactive | 54.5 µM (active) | 
C[C@@H](O)[C@H]1C(=O)N2C(C(=O)O)=C(S[C@@H]3CN[C@H](CNS(N)(=O)=O)C3)[C@H](C)[C@H]12 | inactive | inactive | inactive | inactive | inactive | inactive | inactive | inactive |  | inactive
CC1(C)CC(O)CC(C)(C)N1[O] | inactive | inactive | inactive | inactive | inactive | inactive | inactive | inactive | inactive | 
CCCCCCCCCCCCCCCCC(=O)O | inactive | inactive | inactive | inactive | inactive |  |  | inactive |  | 
CCCCCO | inactive | inactive | inactive | inactive |  | inactive | inactive | inactive | inactive | 
CC(C)Cc1nccs1 | inactive | inactive | inactive | inactive | inactive |  |  | inactive |  | 
Cc1c(-c2cccnc2)c2ccccc2n1CCCCC(=O)O | inactive | inactive | inactive | inactive | inactive |  |  | 43.3 µM (active) |  | 
CCOc1ccc2c(c1)C(C)CC(C)(C)N2 (stereo not given) | inactive | inactive | inactive | inactive | inactive |  |  | inactive |  | 
CC(C)(O)C(=O)O | inactive | inactive | inactive | inactive | inactive |  |  |  |  | 
O=C(O)c1ccccc1[N+](=O)[O-] | inactive | inactive | inactive | inactive | inactive |  |  | inactive |  | 
CC1(C)CC(=O)CC(C)(C)N1 | inactive | inactive | inactive | inactive | inactive |  | inactive | inactive | inactive | inactive

SMILES | Potency [1] | Potency [2] | outcome [3] | outcome [4] | Potency [5] | Potency [6] | Potency [7] | Potency [8] | Potency [9] | Potency [10]
C=Cc1ccc(C=C)cc1 | inactive | inactive | inactive |  | inactive | inactive | inactive | inactive | inactive | 
CC(=O)S[C@H](C(=O)N[C@H]1Cc2ccccc2[C@H]2CCC[C@@H](C(=O)O)N2C1=O)C(C)C | inactive | inactive | inactive | inactive | inactive |  |  | inactive |  | 
O=C1c2ccccc2C(=O)C1c1ccc2ccccc2n1 | inactive | inactive | inactive | inactive |  | inactive | inactive | inactive |  | 
O=P(c1ccccc1)(c1ccccc1)c1ccccc1 | inactive |  | inactive | inactive | inactive | inactive | inactive | inactive | inactive | inactive
Nc1ccccc1Nc1ccccc1 | 15.4 µM (active) | 12.2 µM (active) |  | inactive | inactive |  |  |  |  | 
C[C@H](CN1CCCC1)C(=O)c1ccc(C(F)(F)F)cc1 | inactive | 26.6 µM (active) | inactive | inactive |  |  |  | inactive |  | 
COc1ccc(CN(CCN(C)C)c2ncccn2)cc1 | inactive | inactive | inactive | inactive | inactive |  |  | inactive |  | 
CC(=O)Nc1ccccc1O | inactive | inactive | inactive | inactive | inactive |  |  | inactive |  | 
O=C(c1ccc(Cl)cc1)c1ccc(Cl)cc1 | inactive |  | inactive | inactive | inactive | inactive | inactive | inactive | inactive | 
O=C(O)CCc1nc2ccccc2[nH]1 | inactive |  | inactive | inactive | inactive | inactive | inactive | inactive | inactive | inactive
Cc1ccc2ccccc2c1[N+](=O)[O-] | inactive | inactive |  | inactive | inactive | inactive | inactive |  | inactive | inactive
c1ccc(CCNc2nc(-c3ccccc3)cs2)cc1 | inactive | inactive | inactive |  | inactive |  | inactive | inactive | 0.944 µM (active) | 
CCOCCn1c(N2CCCN(C)CC2)nc2ccccc21 | inactive | inactive | inactive |  | inactive |  |  |  |  | 
Cc1ccc2c(Cl)cc(Cl)c(O)c2n1 | 1.19 µM (active) | 1.68 µM (active) |  |  |  |  |  | 13.3 µM (active) |  | 9.44 µM (active)
OCCOc1cccc(OCCO)c1 | inactive | inactive | inactive | inactive | inactive |  |  | inactive |  | 
CCCCC(CC)COCCC#N (stereo not given) | inactive | inactive | inactive | inactive | inactive |  |  | inactive |  | 
